The supplement of paper PMC10670038
± gives the standard deviation of the averaged measurements. Whole data set: some 2,000 compounds, median “relative cell viability vs DMSO, compound + 0.2 uM CuET” near 1, cut for the lowest 2% near 0.25. The entries come from a sample that favours the lowest values as a whole.

system: TE10; assay: relative cell viability vs DMSO, compound + 0.2 uM CuET (fraction); TE10 is an esophageal squamous carcinoma line; higher = less cytotoxic; conditions: 2 µM; co-treatment: CuET (bis(diethyldithiocarbamate)copper) 0.2 uM; 48 h
Description: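 TE10 ESCC cells (1,000/well, 384-well plates) were treated with Selleck bioactive library compounds at 2 uM combined with 0.2 uM CuET (copper diethyldithiocarbamate) for 48 h. Viability was read by CellTiter-Glo and expressed relative to DMSO wells. Two technical replicates (A, B).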

SMILES	relative cell viability
CC(C)(C)c1cnc(CSc2cnc(NC(=O)C3CCNCC3)s2)o1	0.963 ± 0.093
COc1c2ccoc2cc2oc(=O)ccc12 [Bergapten]	1.12 ± 0.038
CCC(=O)O[C@]1(C(=O)SCF)[C@H](C)C[C@H]2[C@@H]3C[C@H](F)C4=CC(=O)C=C[C@]4(C)[C@@]3(F)[C@@H](O)C[C@@]21C [Fluticasone propionate]	1.02 ± 0.043
Oc1c(Br)cc(Br)c2cccnc12 [Broxyquinoline]	0.689 ± 0.033
O=S(=O)(O)c1cc(O)ccc1O [Ethamsylate]	1.08 ± 0.096
C=CCc1ccc(O)c(-c2cc(CC=C)ccc2O)c1 [Magnolol]	1.02 ± 0.057
O=S(=O)(O)CCS [Mesna]	1.08 ± 0.024
CN1CCN(Cc2ccc(NC(=O)Cc3ccc(Oc4cc(NC(=O)C5CC5)ncn4)cc3)cc2C(F)(F)F)CC1	0.9884 ± 0.0017
CCS(=O)(=O)Nc1ccc2[nH]c(O)c(C(=Nc3ccc(CN4CCCCC4)cc3)c3ccccc3)c2c1 [Hesperadin]	0.5395 ± 0.0028
CCOC(=O)C1=C(N)Oc2ccc(Cl)cc2C1C(C#N)C(=O)OCC (configuration not stated)	0.663 ± 0.023
CN[C@@H](C)C(=O)N[C@H](C(=O)N1CCC[C@H]1C(=O)N[C@H](C(=O)NCCCCCCNC(=O)[C@@H](NC(=O)[C@@H]1CCCN1C(=O)[C@@H](NC(=O)[C@H](C)NC)C1CCCCC1)C(c1ccccc1)c1ccccc1)C(c1ccccc1)c1ccccc1)C1CCCCC1	0.437 ± 0.011
CC(C)(C)c1[nH]cnc1/C=c1\[nH]c(=O)/c(=C/c2ccccc2)[nH]c1=O [Plinabulin (NPI-2358)]	0.753 ± 0.058
NCC(=O)Nc1ccc(-n2nc(C(F)(F)F)cc2-c2ccc3c(ccc4ccccc43)c2)cc1	0.649 ± 0.017
COCCOc1nc(-c2ccc(Cl)c(Cl)c2)n(-c2ccc(NC(=O)CCl)cc2)n1 [MI-2 (MALT1 inhibitor)]	0.115 ± 0.0096
COc1nc(-c2ccc3c(c2)OCO3)n(-c2ccc(NC(=O)CSc3ccccc3)cc2)n1 [SecinH3]	1.25 ± 0.17
CN(C)c1cc(NC(=O)CNC(C)(C)C)c(O)c2c1CC1CC3C(N(C)C)C(=O)C(C(N)=O)=C(O)C3(O)C(=O)C1=C2O (configuration not stated) [Tigecycline]	0.994 ± 0.068
O=Nc1c(-c2c(O)[nH]c3cc(Br)ccc23)[nH]c2ccccc12	1.083 ± 0.0023
C[N+]1(C)[C@@H]2C[C@@H](OC(=O)C(O)(c3cccs3)c3cccs3)C[C@H]1[C@@H]1O[C@@H]12 [Tiotropium Bromide hydrate]	0.962 ± 0.027
C=C1CC2(O)OC3(CC2C(C)C)C(C)CCC13 (configuration not stated) [Curcumol]	0.838 ± 0.028
CCCCN(Cc1ccc(C(=O)NO)cc1)C(=O)Nc1ccccc1 [Nexturastat A]	0.837 ± 0.056
CC(C)[C@H](C(=O)Nc1ccc(C(=O)NO)cc1)c1ccccc1	0.178 ± 0.0071
CC(=O)Nc1ccc(C(=O)Nc2ccccc2N)cc1 [CI994 (Tacedinaline)]	1.23 ± 0.26
